From PubChem BioAssay
Rows were chosen to be rich in hits. Some 12% of all compounds tested hit in one or more screens of this group.
PI5P4K alpha inh – blocks human PI5P4K alpha kinase activity; P48426; actives 1.2% (n = 330,000); AID 652105; max response, %; PI5P4Kalpha enzyme, ADP-Glo luminescence, 60 min; active compounds read low; active means max response of -50% or lower; inconclusive means between -30% and -50%; inactive means -30% or higher; further: value at the top dose of about 77 µM; on the % scale 0 is the no-effect control and ±100 the full control effect
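Luminescence from ADP-Glo served as readout of PI5P4Kalpha activity in a qHTS format. Reaction: enzyme, substrate, compound, ATP at 5 microM final, 60 min at RT.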
PLK1 PBD block – inhibitors of human PLK1 polo-box domain binding; P53350; Plk1 PBD binding of FITC phosphopeptide, fluorescence polarization; Potency, µM, for inactives: max response, negative = inhibition, usual class: inhibitors; actives 2.8% (n = 360,000); further: potency means the concentration at half of the fitted maximal effect; series mostly up to about 57 µM; on the % scale 0 is the no-effect control and ±100 the full control effect; nearly all actives have a fitted effect of over 65% in size
HP1b binding inh – HP1-beta chromodomain-methylated histone interaction inhibition; P83916; AID 540317; Potency, µM (doses to about 114 µM), inactives show at the top dose activity change, negative = inhibition, most hits filed as inhibitors; actives 0.56% (n = 390,000); AlphaScreen HP1-beta / biotin-H3K9me3 peptide binding; further: potency means the concentration at half of the fitted maximal effect; nearly all actives have a fitted effect of over 70% in size
Target sequence (P83916 whole entry, looked up): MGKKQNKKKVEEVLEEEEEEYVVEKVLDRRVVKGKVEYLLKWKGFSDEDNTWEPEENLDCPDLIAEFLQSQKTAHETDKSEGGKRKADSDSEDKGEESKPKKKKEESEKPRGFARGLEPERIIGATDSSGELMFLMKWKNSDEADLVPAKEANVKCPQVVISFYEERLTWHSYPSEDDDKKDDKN
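HP1-beta protein (50 nM final) preincubated 30 min at room temperature with biotinylated H3(1-18)K9me3 peptide (50 nM) in PBS pH 7.4, 0.01% Tween-20, then compound added for 30 min. AlphaScreen streptavidin donor/nickel chelate acceptor beads (10 ug/mL final), 30 min dark, luminescence read.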
BAZ2B inh – inhibitors of human BAZ2B bromodomain | Q9UIF8 | AlphaScreen BAZ2B-H3K14Ac peptide displacement | Potency, µM (series often up to 114 µM), without a hit: at the top dose activity change, negative = inhibition, hits mostly inhibitors | actives 4.4% (n = 360,000); further: potency means the concentration at half of the fitted maximal effect; on the % scale 0 is the no-effect control and ±100 the full control effect; nearly all actives have a fitted effect of over 60% in size
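In this displacement format the biotinylated H3(5-23) peptide acetylated at Lys14 serves as ligand at 50 nM, with BAZ2B at 50 nM in PBS pH 7.4 containing 0.01% Tween-20. Donor and acceptor beads are 10 ug/mL final.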
G9a inh – inhibitors of human histone lysine methyltransferase G9a; Q96KQ7; G9a H3K9 monomethylation, AlphaScreen, 2 h; Potency, µM (doses to about 102 µM), for the others: at the top dose activity, negative = inhibition, usual class: inhibitors; actives 8.8% (n = 350,000); AID 504332; further: potency means the concentration at half of the fitted maximal effect; on the % scale 0 is the no-effect control and ±100 the full control effect; nearly all actives have a fitted effect of over 75% in size
Target sequence (Q96KQ7 913-1193 limits assumed): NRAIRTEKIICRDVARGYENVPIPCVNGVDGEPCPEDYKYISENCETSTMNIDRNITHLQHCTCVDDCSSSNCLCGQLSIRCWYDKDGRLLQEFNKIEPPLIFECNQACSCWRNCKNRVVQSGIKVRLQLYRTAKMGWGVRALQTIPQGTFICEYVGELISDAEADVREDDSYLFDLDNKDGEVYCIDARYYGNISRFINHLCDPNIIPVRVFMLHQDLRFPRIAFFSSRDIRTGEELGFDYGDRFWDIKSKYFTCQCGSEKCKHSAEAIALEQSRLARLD
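Compounds were preincubated with 20 nM G9a for 15 min, after which biotinylated H3K9 peptide (500 nM) and SAM (20 uM) started a 2 h room-temperature reaction. Monomethylated product was quantified by antibody-based AlphaScreen chemiluminescence.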
JMJD2A Tudor – inhibitors of human JMJD2A Tudor domain | AlphaScreen JMJD2A-Tudor / H3K4me3 peptide binding | Potency, µM (doses to about 114 µM), without a hit: at the highest dose activity change, negative = inhibition, usual class: inhibitors | actives 4.4% (n = 390,000); further: potency means the concentration at half of the fitted maximal effect; on the % scale 0 is the no-effect control and ±100 the full control effect; nearly all actives have a fitted effect of over 50% in size
An asterisk follows results filed as active; ? = inconclusive; nt = not tested or not shown; [ ] = another dose, or the depositor's remark. Unless noted, the call rests on the fitted dose curve; in most records, active means well fitted curve in the direction sought with a large enough effect; inconclusive means small, poorly fitted or top-dose-only effect, or another doubt; inactive means no such curve, though single readings can be large; an effect the other way counts as inactive or inconclusive.

SMILES	PI5P4K alpha inh	PLK1 PBD block	HP1b binding inh	BAZ2B inh	G9a inh	JMJD2A Tudor
COCCCNc1oc(COc2ccc(Cl)cc2Cl)nc1C#N	6.8	?	-23.7%	-37.4%	31.6µM*	?
CCn1c(C(C)NC(C)=O)nc2ccccc21 (centres undefined)	-3.1	0.6%	35.5%	9.4%	20.0%	-4.2%
O=C(Nc1ccc2oc(-c3cccnc3)nc2c1)c1ccco1	-14.6	-7.6%	34.9%	-32.1%	50.1µM*	-13.2%
COc1ccccc1NS(=O)(=O)c1ccc(N/N=C/c2c(C)nn(-c3ccccc3)c2N2CCCC2)c([N+](=O)[O-])c1	1.2	-9.6%	?	4.47µM*	4.47µM*	?
COc1ccc(S(=O)(=O)NCC(c2ccc(N(C)C)cc2)N2CCc3ccccc32)cc1F (centres undefined)	nt	nt	?	11.2µM*	-22.7%[12.7 µM]	20µM*
COc1ccc(CNS(=O)(=O)c2cc3c(cc2Cl)NC(=O)CO3)cc1	1.2	-10.3%	15.3%	?	-3.3%	-13.2%
Cc1cc(C)cc(OCCOCCn2c(-c3ccc(Cl)cc3)nc3ccccc3c2=O)c1	nt	nt	-5.0%	77.2%	99.9%[59 µM]	7.6%
CC(=O)Nc1nnc(-c2ccccn2)o1	-1.4	-6.8%	16.4%	?	28.2µM*	?
COc1ccc(CCN2C(=O)C3C(C2=O)C2C=CC3C23CC3)cc1OC (centres undefined)	-20.7	23.8µM*	-11.3%	nt	10.7%	?
O=C(O)c1cccc2cccnc12	-4.1	-21.8%	-11.8%	?	2.4%[59 µM]	-2.7%[11.4 µM]
COc1cccc(Cn2c(=O)n(Cc3ccccc3)c(=O)c3c2c2cc(OC)ccc2n3C)c1	nt	nt	25.8%	-5.1%	-0.9%[59 µM]	7.9%
CCN(CC(=O)Nc1ccc(OC)cc1)C(=O)c1ccc2c(c1)NC(=O)CS2	1.8	-13.3%	-5.1%	5.2%	44.7µM*	-16.3%
CN(C)S(=O)(=O)c1cccc2c1C(=O)c1ccccc1C2=O	7.4	-1.1%	29.7%	-36.8%	?	-5.4%
Cc1cc(CNC(=O)CC2C(=O)NCCN2Cc2ccccc2C(F)(F)F)nn1C (centres undefined)	1.0	-20.7%	41.7%	-2.7%	?	-13.1%
C#CCN1C(=O)S/C(=C/C=C/c2ccc(N(C)C)cc2)C1=O	-6.1	28.3%	20µM*	10µM*	8.91µM*	25.1µM*
COc1ccc(/C=c2/sc3nc(-c4ccccc4)c(-c4ccccc4)n3c2=O)cc1	2.4	-6.5%	?	?	14.1µM*	-21.8%
O=C(NCC1CCCO1)c1ccccc1NS(=O)(=O)c1cc([N+](=O)[O-])ccc1Cl (centres undefined)	-0.2	2.3%	33.9%	nt	nt	-18.1%
CC1(C)c2ccccc2N2CCC(=O)NC21/C=C/c1ccco1 (centres undefined)	-20.0	-0.7%	6.7%	?	39.8µM*	-17.6%
CC(=O)C1=C(C)NC(SCC(=O)Nc2nc3ccccc3s2)=C(C#N)C1c1ccc(Cl)cc1 (centres undefined)	-7.1	-9.7%	10.3%	-24.7%	8.91µM*	-31.9%
CCC(NC(=O)Nc1cc(Cl)ccc1OC)c1c(-n2cccc2)sc2c1CCN(C)C2 (centres undefined)	nt	nt	?	?	15.8µM*	?
COc1ccc(CNC(=O)C2Cc3ccccc3CN2C(=O)c2ccco2)cc1 (centres undefined)	-6.3	-8.8%	35.7%	-24.4%	-6.9%	-10.6%
CCOc1cccc(-c2cc(-c3n[nH]c(=S)n3CC)c3ccccc3n2)c1	nt	-19.6%	-16.0%	?	?	?
COc1ccc(-c2nc3cc(NC(=O)Cc4ccc(Cl)cc4)ccc3o2)cc1OC	nt	nt	-0.5%	-1.0%	?	-24.2%
CSCC[C@H](NC(=O)c1ccc(OCC2CCCO2)cc1)c1nc2ccccc2[nH]1 (some centres undefined)	-5.0	1.9%	8.1%	nt	nt	-19.9%
COc1ccc(Br)cc1C(=O)Nc1ccc(N2CCN(S(C)(=O)=O)CC2)cc1	-2.4	-10.6%	9.0%	2.6%	5.2%[12.7 µM]	1.9%
Cc1c(C)c2ccc(OCC(=O)NCCCn3ccnc3)cc2oc1=O	9.9	-0.6%	42.5%	-17.4%[57.1 µM]	1.1%	22.4µM*
CCn1nc(C)c2c(-c3ccccc3)cc(=O)n(C(C)C(=O)NCc3cccc(OC)c3)c21 (centres undefined)	nt	nt	9.4%	-14.8%	0.1%[59 µM]	-19.7%
CCOC(=O)c1ccccc1NC(=O)Cn1c(=O)n(-c2cccc(C)c2)c(=O)c2c1c1cc(C)ccc1n2C	nt	nt	0.8%	1.6%	3.5%[59 µM]	-13.0%
